Experimental data reported in the supplement of paper PMC8975748.
Structures can show the parent of a compound that is named as a salt. ± gives the standard deviation of the averaged measurements.

Experiments:
[1] = test system: Saccharomyces cerevisiae BY4741 SeMeCo community; assay: mean cell size (pixel area) (pixels); higher = larger cells; conditions: 10 µM; 24 h; SM minimal medium
In short: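 Yeast cells were fixed with paraformaldehyde, imaged by automated confocal microscopy and analysed in Harmony to obtain mean cell pixel area per well. They came from a four-plasmid fluorescent Saccharomyces cerevisiae BY4741 community, each plasmid complementing one auxotrophy and carrying a fluorescent marker. Before imaging, 70 µl of culture at OD600 = 0.3 was incubated for 24 h in SM medium in 384-well plates predosed acoustically with drug (final 10 µM). Values are means of 3 replicates. Same SeMeCo high-content imaging drug screen: Selleck FDA-approved drugs at 10 µM, 24 h in SM medium, 384-well plates, 3 replicates.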

[2] = test system: Saccharomyces cerevisiae BY4741 SeMeCo community; assay: z-score of prototroph abundance vs DMSO median; higher = larger share of this subpopulation than in DMSO controls; conditions: 10 µM; 24 h; SM minimal medium; subpopulation (auxotrophy): Prototroph
In short: (§1)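 Automated confocal microscopy of paraformaldehyde-fixed cells was used to follow a Saccharomyces cerevisiae BY4741 community carrying four plasmids, each restoring one auxotrophy and encoding a distinct fluorescent protein. The community was pre-grown overnight to OD600 1.0, diluted to 0.3, and added at 70 µl to 384-well plates acoustically predosed with library drugs (10 µM final) for 24 h of growth in minimal SM medium. Single-auxotroph fluorescent strains set thresholds and autofluorescence correction, and each subpopulation's abundance was scored as a z-score against the vehicle-well median.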

[3] = test system: Saccharomyces cerevisiae BY4741 SeMeCo community; assay: z-score of subpopulation abundance vs DMSO median, subpopulation auxotrophic for M; higher = larger share of this subpopulation than in DMSO controls; conditions: 10 µM; 24 h; SM minimal medium; subpopulation (auxotrophy): M
In short: as §1

[4] = test system: Saccharomyces cerevisiae BY4741 SeMeCo community; assay: z-score of subpopulation abundance vs DMSO median, subpopulation auxotrophic for L; higher = larger share of this subpopulation than in DMSO controls; conditions: 10 µM; 24 h; SM minimal medium; subpopulation (auxotrophy): L
In short: as §1

[5] = test system: Saccharomyces cerevisiae BY4741 SeMeCo community; assay: z-score of subpopulation abundance vs DMSO median, subpopulation auxotrophic for H; higher = larger share of this subpopulation than in DMSO controls; conditions: 10 µM; 24 h; SM minimal medium; subpopulation (auxotrophy): H
In short: as §1

[6] = test system: Saccharomyces cerevisiae BY4741 SeMeCo community; assay: z-score of subpopulation abundance vs DMSO median, subpopulation auxotrophic for LU; higher = larger share of this subpopulation than in DMSO controls; conditions: 10 µM; 24 h; SM minimal medium; subpopulation (auxotrophy): LU
In short: as §1

[7] = test system: Saccharomyces cerevisiae BY4741 SeMeCo community; assay: z-score of subpopulation abundance vs DMSO median, subpopulation auxotrophic for LM; higher = larger share of this subpopulation than in DMSO controls; conditions: 10 µM; 24 h; SM minimal medium; subpopulation (auxotrophy): LM
In short: as §1

[8] = test system: Saccharomyces cerevisiae BY4741 SeMeCo community; assay: z-score of subpopulation abundance vs DMSO median, subpopulation auxotrophic for HU; higher = larger share of this subpopulation than in DMSO controls; conditions: 10 µM; 24 h; SM minimal medium; subpopulation (auxotrophy): HU
In short: as §1

[9] = test system: Saccharomyces cerevisiae BY4741 SeMeCo community; assay: z-score of subpopulation abundance vs DMSO median, subpopulation auxotrophic for UM; higher = larger share of this subpopulation than in DMSO controls; conditions: 10 µM; 24 h; SM minimal medium; subpopulation (auxotrophy): UM
In short: as §1

[10] = test system: Saccharomyces cerevisiae BY4741 SeMeCo community; assay: z-score of subpopulation abundance vs DMSO median, subpopulation auxotrophic for HL; higher = larger share of this subpopulation than in DMSO controls; conditions: 10 µM; 24 h; SM minimal medium; subpopulation (auxotrophy): HL
In short: as §1

[11] = test system: Saccharomyces cerevisiae BY4741 SeMeCo community; assay: z-score of subpopulation abundance vs DMSO median, subpopulation auxotrophic for HLM; higher = larger share of this subpopulation than in DMSO controls; conditions: 10 µM; 24 h; SM minimal medium; subpopulation (auxotrophy): HLM
In short: as §1

[12] = test system: Saccharomyces cerevisiae BY4741 SeMeCo community; assay: z-score of subpopulation abundance vs DMSO median, subpopulation auxotrophic for HUM; higher = larger share of this subpopulation than in DMSO controls; conditions: 10 µM; 24 h; SM minimal medium; subpopulation (auxotrophy): HUM
In short: as §1

[13] = test system: Saccharomyces cerevisiae BY4741 SeMeCo community; assay: z-score of subpopulation abundance vs DMSO median, subpopulation auxotrophic for U; higher = larger share of this subpopulation than in DMSO controls; conditions: 10 µM; 24 h; SM minimal medium; subpopulation (auxotrophy): U
In short: as §1

[14] = test system: Saccharomyces cerevisiae BY4741 SeMeCo community; assay: z-score of subpopulation abundance vs DMSO median, subpopulation auxotrophic for HLUM; higher = larger share of this subpopulation than in DMSO controls; conditions: 10 µM; 24 h; SM minimal medium; subpopulation (auxotrophy): HLUM
In short: as §1

[15] = test system: Saccharomyces cerevisiae BY4741 SeMeCo community; assay: z-score of subpopulation abundance vs DMSO median, subpopulation auxotrophic for HM; higher = larger share of this subpopulation than in DMSO controls; conditions: 10 µM; 24 h; SM minimal medium; subpopulation (auxotrophy): HM
In short: as §1

[16] = test system: Saccharomyces cerevisiae BY4741 SeMeCo community; assay: z-score of subpopulation abundance vs DMSO median, subpopulation auxotrophic for LUM; higher = larger share of this subpopulation than in DMSO controls; conditions: 10 µM; 24 h; SM minimal medium; subpopulation (auxotrophy): LUM
In short: as §1

| Structure (SMILES) | mean cell size [1] | z-score of prototroph abundance [2] | z-score of subpopulation abundance [3] | z-score of subpopulation abundance [4] | z-score of subpopulation abundance [5] | z-score of subpopulation abundance [6] | z-score of subpopulation abundance [7] | z-score of subpopulation abundance [8] | z-score of subpopulation abundance [9] | z-score of subpopulation abundance [10] | z-score of subpopulation abundance [11] | z-score of subpopulation abundance [12] | z-score of subpopulation abundance [13] | z-score of subpopulation abundance [14] | z-score of subpopulation abundance [15] | z-score of subpopulation abundance [16] |
| --- | --- | --- | --- | --- | --- | --- | --- | --- | --- | --- | --- | --- | --- | --- | --- | --- |
| Cc1onc(-c2c(F)cccc2Cl)c1C(=O)N[C@@H]1C(=O)N2[C@@H]1SC(C)(C)[C@@H]2C(=O)O [Flucloxacillin sodium] | 12.55 ± 0.1 | -0.59 | 1.08 | -0.25 | -0.11 | 0.16 | -0.65 | -0.23 | 0.64 | -0.43 | -0.51 | 0.1 | – | – | – | – |
| CC(C)c1c(C(=O)Nc2ccccc2)c(-c2ccccc2)c(-c2ccc(F)cc2)n1CC[C@@H](O)C[C@@H](O)CC(=O)O [Atorvastatin Calcium] | 12 ± 0.14 | -7.41 | 0.46 | 0.91 | 7.9 | 2.65 | 2.22 | 7.9 | 4.62 | – | 9.32 | 7.67 | 0.01 | 4.28 | – | – |
| CN1CCc2cc3c(cc2C(=O)Cc2ccc4c(c2C1)OCO4)OCO3 [Protopine] | – | -0.56 | -0.25 | 1.72 | 0.05 | 1.45 | 1.78 | -0.45 | -0.23 | 1.17 | 0.14 | 0.19 | -0.67 | 0.9 | -0.3 | 1.38 |
| CC[C@@H]1/C=C(\C)C[C@H](C)C[C@H](OC)[C@H]2O[C@@](O)(C(=O)C(=O)N3CCCC[C@H]3C(=O)O[C@H](/C(C)=C/[C@@H]3CC[C@@H](O)[C@H](OC)C3)[C@H](C)[C@@H](O)CC1=O)[C@H](C)C[C@@H]2OC [Ascomycin (FK520)] | 11.8 ± 0.18 | -1.94 | 1.34 | 0.1 | 1.96 | -0.23 | 1.39 | – | 0.63 | – | 1.57 | 2.57 | -0.06 | – | 1.4 | 2.23 |
| COCCCOc1ccnc(C[S+]([O-])c2nc3ccccc3[nH]2)c1C (stereo unspecified) [Rebeprazole sodium] | 12.5 ± 0.13 | -0.38 | 0.58 | -0.68 | -0.76 | -0.77 | 0.03 | -0.49 | – | -0.55 | -0.22 | 0.36 | 0.15 | – | 0.23 | 0.11 |
| C/C=C1\[C@H]2C=C(C)C[C@]1(N)c1ccc(=O)[nH]c1C2 [(-)-Huperzine A (HupA)] | 12.04 ± 0.12 | 0.12 | 1.03 | -0.33 | -1.16 | -0.37 | – | -0.26 | 0.89 | -1.26 | -0.61 | 0.11 | 0.2 | -0.57 | 0.12 | -0.73 |
| CN[C@@H]1[C@H](O[C@H]2[C@H](O[C@H]3[C@H](O)[C@@H](O)[C@H](NC(=N)N)[C@@H](O)[C@@H]3NC(=N)N)O[C@@H](C)[C@]2(O)CO)O[C@@H](CO)[C@H](O)[C@H]1O [Dihydrostreptomycin sulfate] | 12.2 ± 0.26 | 0.5 | -0.56 | 0.01 | -0.62 | -0.74 | – | -0.87 | -0.47 | -0.83 | 0.47 | -0.82 | 0.78 | 0.3 | -0.91 | – |
| CC(=O)O[C@H]1C[C@@H]2CC[C@@H]3[C@H](CC[C@@]4(C)[C@H]3C[C@H]([N+]3(C)CCCCC3)[C@@H]4OC(C)=O)[C@@]2(C)C[C@@H]1N1CCCCC1 [Vecuronium Bromide] | 12.4 ± 0.31 | 0.67 | -0.47 | 0.57 | -0.09 | 0 | -1.11 | -0.65 | -0.59 | -0.24 | -0.5 | 0.09 | – | – | -0.57 | -0.05 |
| Cc1cc(C)nc(NS(=O)(=O)c2ccc(N)cc2)n1 [Sulfamethazine] | 12.5 ± 0.25 | 0 | 0.92 | 0.4 | – | -0.83 | 0.84 | – | -0.43 | -0.28 | 0.59 | -0.1 | -0.82 | – | 0.43 | -0.16 |
| CO[C@@H]1[C@@H](OC(N)=O)[C@@H](O)[C@H](Oc2ccc3c(O)c(NC(=O)c4ccc(O)c(CC=C(C)C)c4)c(=O)oc3c2C)OC1(C)C [Novobiocin Sodium] | 12.7 ± 0.19 | -1.53 | -0.26 | -0.72 | – | 0.73 | -0.47 | 2.61 | 0.58 | 1.28 | 0.81 | 2.57 | 0.65 | 0.56 | – | 1.43 |
| CCCN[C@H]1CCc2nc(N)sc2C1 [Pramipexole 2HCl Monohydrate] | – | 0.72 | 0.15 | -0.36 | -0.51 | -0.67 | -1.2 | -0.19 | – | -0.02 | -0.59 | -0.88 | -0.54 | -0.69 | -0.39 | -0.47 |
| O=C(c1ccc(F)cc1)C1CCN(CCn2c(=O)[nH]c3ccccc3c2=O)CC1 [Ketanserin] | 12.33 ± 0.039 | 0.15 | 0.03 | -0.47 | – | -0.66 | 0.46 | -0.13 | -0.54 | 0.13 | -0.05 | -0.47 | 0.03 | – | -0.51 | – |
| N=C(N)NS(=O)(=O)c1ccc(N)cc1 [Sulfaguanidine] | 12.3 ± 0.36 | – | 0 | -0.1 | -0.42 | -0.67 | -0.87 | -0.96 | -0.62 | – | -1.22 | – | – | -1.13 | -0.09 | -0.49 |
